Source: PubChem BioAssay
Compounds with a hit are over-represented: about 3.4% of the library has one in this group of screens.
GPR151 activ – activates the human receptor GPR151; 650,000 tested, 1% active; activation, % at 11.2 µM; Q8TDV0; AID 1508602; PathHunter beta-arrestin GPR151 cells, luminescence; in the data active means activation above about 4.9%;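 further: 0% = median of compound wells and 100% = cells with positive control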
FBW7 act – human FBW7 E3 ligase activation, primary screen; Q969H0; AlphaScreen FBW7–phospho-cyclin E peptide binding, activator screen; normalized activity (activation), % at 26.1 µM; 650,000 tested, 0.13% active; AID 1259310; in the data active means normalized activity above about 1.9%;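 further: purified mutant Fbw7 with reduced substrate affinity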
TEAD-YAP inh – TEAD-YAP interaction inhibition | HEK-TIYL cells, TEAD-Gal4/YAP UAS-luciferase luminescence | inhibition, % at 9.12 µM | 640,000 tested, 1.4% active; in the data active means inhibition above about 32%;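 further: 0% = median of test compound wells and 100% = reference inhibitor wells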
MITF primary – inhibitors of human MITF. O75030. AlphaScreen MITF homodimerization, bead proximity signal. inhibition, % at 2.6 µM. 650,000 tested, 0.91% active. AID 1259374; in the data active means inhibition above about 50%;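 further: 0% = vehicle wells with protein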
Target sequence (O75030 whole entry, looked up): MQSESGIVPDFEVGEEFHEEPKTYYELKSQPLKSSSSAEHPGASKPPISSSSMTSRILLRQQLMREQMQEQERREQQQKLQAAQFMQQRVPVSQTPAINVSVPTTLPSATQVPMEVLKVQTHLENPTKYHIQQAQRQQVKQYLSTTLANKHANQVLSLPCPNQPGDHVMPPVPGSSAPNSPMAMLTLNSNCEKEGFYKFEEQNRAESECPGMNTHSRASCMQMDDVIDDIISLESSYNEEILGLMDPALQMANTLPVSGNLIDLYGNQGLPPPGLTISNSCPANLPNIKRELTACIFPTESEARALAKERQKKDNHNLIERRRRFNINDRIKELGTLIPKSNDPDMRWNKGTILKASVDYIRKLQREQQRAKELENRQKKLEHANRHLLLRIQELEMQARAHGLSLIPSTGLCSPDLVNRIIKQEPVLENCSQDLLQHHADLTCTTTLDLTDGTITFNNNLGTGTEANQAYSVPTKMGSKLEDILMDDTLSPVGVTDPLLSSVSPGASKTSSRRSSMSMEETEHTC
The depositor's hits bear a star; . = not tested or not shown.

SMILES | GPR151 activ | FBW7 act | TEAD-YAP inh | MITF primary
COc1ccc(NC(=O)c2cc([N+](=O)[O-])ccc2O)cc1 | -10 | 1 | 86* | -7
COc1cc(C)c(S(=O)(=O)N2CCc3ccccc32)cc1C | 0 | 0 | 50* | 13
Nc1ncc(-c2cccc(F)c2)nc1-c1ccc(C(=O)O)cc1 | 0 | 0 | -9 | 27
CCOC(CNC(=O)C1CCCN(Cc2nc(-c3cccc(Cl)c3)oc2C)C1)OCC (stereo not given) | 4 | 0 | -9 | -2
Cc1ccc(-n2ncc3c(N4CCOCC4)ncnc32)cc1Cl | -3 | 0 | 92* | -4
COc1cc(OC)nc(CSc2ccc(NC(=O)CCl)cc2)n1 | -1 | 0 | 36* | 8
Cc1ccc(C(NC(=O)C(C)C)c2ccc3cccnc3c2O)cc1 (stereo not given) | 0 | -1 | 86* | 21
COCCn1c(=S)[nH]c2cc(C(=O)NCc3ccc(F)cc3)ccc2c1=O | -1 | 0 | 1 | -4
Fc1ccc(Nc2nc3nonc3nc2Nc2ccc(F)cc2)cc1 | 0 | 0 | 61* | -4
COC(=O)c1cc(CNC(=O)c2cccnc2)cc(NS(=O)(=O)c2ccc(F)cc2)c1 | 1 | 0 | -4 | 2
Cc1ccc(NC(=O)C(=O)NCCCO)cc1C | -2 | 0 | -47 | 17
Cc1ccnc(NC(c2ccncc2)c2ccc3cccnc3c2O)c1 (stereo not given) | 1 | 0 | 79* | 113*
COc1cc(C(=O)NN2C(=O)CSC2=S)cc(OC)c1OC | 1 | 0 | -3 | 1
COc1cc(Nc2ncc(C)c(Nc3ccccc3)n2)cc(OC)c1OC | 4 | 0 | 34* | -3
Cc1cc(C)c2nc3sc(C(=O)N4CCOCC4)c(N)c3cc2c1 | -1 | 0 | 36* | 16
CCC[C@@H]1NC(=O)[C@H]2CN(Cc3cccc(C)c3)CCN2C1=O | 0 | 0 | 10 | -7
Cc1ccc(S(=O)(=O)N2CCc3ccccc32)cc1C(N)=O | 1 | 0 | 3 | 10
COC(=O)c1ccc(C=Nc2ccc3c(c2)OCCO3)cc1 | -1 | 0 | 62* | -8
COc1ccc(CCNC(=O)CSc2nc3c(=O)n(C)c(=O)n(C)c3n2C)cc1OC | 1 | 0 | 10 | 0
COc1ccc(OC)c(Nc2cc(C)nc3nc(C)nn23)c1 | 0 | 0 | 34* | 2
CCOc1ccccc1NC(=O)CSc1nc2cc3c(cc2cc1C#N)OCCO3 | -1 | 0 | 53* | 6
Cc1sc(NC(=O)COc2ccccc2)c(C(N)=O)c1-c1ccccc1 | 0 | 0 | 75* | 4
CCN(CC)c1ccc2cc(I)c(=O)oc2c1 | 0 | 2.9* | -28 | -10
CC1=C(C(=O)Nc2cccc(C)c2C)C(c2ccc(N(C)C)cc2)NC(=S)N1 (stereo not given) | 1 | 0 | 6 | 6
Cc1ccc(/C(O)=C/c2nc3nonc3[nH]c2=O)cc1C | -1 | 0 | -1 | 10
SMILES | GPR151 activ | FBW7 act | TEAD-YAP inh | MITF primary
Cc1cnc(Nc2ccc(-n3ccnc3)cc2)nc1NCc1cccc(C(F)(F)F)c1 | 0 | 0 | 37* | -10
COC(=O)c1c(NC(=O)c2c(-c3ccccc3)noc2C)sc2c1CCC(C(C)(C)C)C2 (stereo not given) | 0 | 0 | 7 | 1
Nc1ccc(NC2=C(N3CCCCC3)C(=O)c3ccccc3C2=O)cc1 | -1 | -1 | -1 | -6
CC1=NC(Nc2nc(C)c3cc(C)ccc3n2)=NC(C)(C)C1 | -1 | 1 | 37* | -8
C=CCn1c(SC)nc(O)c(CC)c1=O | -1 | 1.9* | 1 | 9
Cc1nc2sccn2c1-c1csc(Nc2cccc(O)c2)n1 | 0 | 0 | 37* | -7
O=C(NC1CCCCCC1)c1ccc2c(=O)n(CCCN3CCCC3=O)c(=S)[nH]c2c1 | -1 | 0 | -1 | -3
Cc1nc(Nc2ccccc2)c([N+](=O)[O-])c(=O)[nH]1 | -2 | 0 | -9 | 4
Cc1ccc(C)c(NC(=O)COc2ccccc2C)c1 | -1 | 0 | -21 | 9
CCC(C)NC(=O)C1c2ccccc2C(=O)N(CCOC)C1c1c[nH]c2ccccc12 (stereo not given) | 1 | 0 | 3 | -9
COc1ccc(OCC(=O)Nc2ccc(-c3cc4ccccc4oc3=O)c(C)c2)cc1 | -1 | 0 | 15 | 4
O=S(=O)(Nc1ccc2c(c1)OCO2)c1ccc(Oc2ccc(Br)cc2)cc1 | 2 | 0 | -22 | 7
CCOC(=O)N1CCc2c(sc(NC(=O)c3ccccc3)c2C#N)C1 | 1 | 0 | 51* | 11
COc1ccc2cc3c(N)nn(C(=O)c4cc(OC)c(OC)c(OC)c4)c3nc2c1 | 0 | 0 | 51* | 19
COc1ccccc1NS(=O)(=O)c1ccc(Br)c(C(=O)Nc2ccccc2)c1 | 2 | 0 | 5 | 11
Cc1ccc(C(=O)Nc2cc(C)c(O)cc2C)cc1 | -1 | 0 | 65* | 4
NC(=O)c1ccc(Nc2nccc(-c3cccc(Nc4ccccc4)c3)n2)cc1Cl | 0 | 0 | 36* | -2
CC(C)n1cnc2c(NC3CCN(Cc4ccccc4)CC3)nc(-c3ccc(C(=O)N4CCN(C)CC4)cc3)nc21 | 2 | 0 | 58* | -1
O=[N+]([O-])c1ccccc1OCCN1CCCC1 | 0 | 0 | -5 | 10
CCCn1cnc2c(sc3nc4c(cc32)COC(C)(C)C4)c1=O | 0 | 0 | -21 | -4
O=C(Nc1ccccc1)c1cccc(N2CCN(c3ccccn3)CC2)n1 | 4 | 0 | -15 | -15
COc1ccc(-c2noc(C3CCCN(C(=O)c4c(F)cccc4F)C3)n2)cc1OC (stereo not given) | 2 | 0 | 9 | -10
C=C1/C(=C\C=C2/CCCC3(C)[C@@H]([C@H](C)CCCC(C)(C)O)CC[C@@H]23)C[C@@H](O)C[C@@H]1O (stereo not given in full) | 0 | 0 | 37* | -2
CCN(CC)S(=O)(=O)c1cccc(C(=O)Nc2ccc(O)cc2)c1 | -2 | 0 | 48* | 5
CCCCCCCCCCCCCCCCOC[C@H](COP(=O)(O)OCC[N+](C)(C)C)OC | 0 | . | . | -12
SMILES | GPR151 activ | FBW7 act | TEAD-YAP inh | MITF primary
O=C(Nc1ccc(Br)cn1)c1cccc2ccccc12 | -1 | 0 | 32* | -9
Cc1ccc(S(=O)(=O)Nc2ccccc2C(=O)Nc2nc3ccc(Br)cc3s2)cc1 | 1 | 0 | 55* | -16
CC(C)[C@@H](CO)Nc1ccc2ncc(-c3cccc4ccccc34)n2n1 | 1 | 0 | 0 | 17
COc1ccc(-c2cc(Nc3ccc(Oc4ccccc4)cc3)nc(N)n2)cc1 | 5 | 0 | -2 | 8
COC(=O)c1ccc(Nc2cc(C)nc3ccc(OC)cc23)cc1 | -2 | 0 | 36* | 20
COc1cc(C(Nc2cc(C)ccn2)c2ccc3cccnc3c2O)ccc1O (stereo not given) | 1 | 0 | -11 | 54*
